Screening results: PubChem BioAssay, Broad Institute
FGF22 binding: binders of human FGF22 protein, primary screen, FGF22 synaptogenesis inhibitor project, biophysical, thermal shift, single point; Fibroblast growth factor 22 (Homo sapiens), Q9HCT0; recombinant FGF22 thermal shift, SYPRO orange fluorescence; percent of sucrose octasulfate shift, DMSO zero; activity (Tm shift, normalised), % at 9.99 µM; 340,000 compounds, 1.5% hits;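 active = mean Tm shift, scaled 0 neutral to 100 positive control, at about 1.3% or above, every replicate too, limit read from the data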
MLL AF4-AF9 inh: inhibitors of AF4 peptide binding to AF9, primary screen, biochemical, AlphaScreen, biotin-AF4 peptide, FLAG-AF9, single point | Protein AF-9 (Homo sapiens), P42568 | inhibition, % at 10 µM | 350,000 compounds, 0.47% hits | AID 651704, 2012;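 active = every replicate reaching a set inhibition limit, whatever the replicate mean, cut at about 25% in these data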;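 also: 0% = plate neutral control median and 100% = total signal loss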
DENV2 CPE: inhibitors of DENV2 cytopathic effect, primary screen, cell-based, plate reader, single concentration; CPE inhibition, % at 9.99 µM; 350,000 compounds, 1.7% hits; AID 651640, 2012; DENV2-infected cells, cytopathic effect rescue; in the data active = CPE inhibition above about 20%, passing the limit was not always enough; tested in BHK-21 cells;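 also: 0% = median of neutral control wells and 100% = median of positive control wells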
ERAP1 inh: human ERAP1 aminopeptidase inhibitors, primary screen, biochemical, single point, plate reader; 340,000 compounds, 0.15% hits; inhibition, % at 10.7 µM; recombinant ERAP1, Leu-AMC fluorescence, 60 min; Endoplasmic reticulum aminopeptidase 1 (Homo sapiens), Q9NZ08; AID 652197, 2013;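 active = mean replicate inhibition of at least 30%, or all replicates individually reaching that 30% level; inactive = mean below 30% and not every replicate reaching it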;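 also: 0% = neutral control wells and 100% = L-leucinethiol positive control wells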
Target sequence (Q9NZ08 whole entry, looked up): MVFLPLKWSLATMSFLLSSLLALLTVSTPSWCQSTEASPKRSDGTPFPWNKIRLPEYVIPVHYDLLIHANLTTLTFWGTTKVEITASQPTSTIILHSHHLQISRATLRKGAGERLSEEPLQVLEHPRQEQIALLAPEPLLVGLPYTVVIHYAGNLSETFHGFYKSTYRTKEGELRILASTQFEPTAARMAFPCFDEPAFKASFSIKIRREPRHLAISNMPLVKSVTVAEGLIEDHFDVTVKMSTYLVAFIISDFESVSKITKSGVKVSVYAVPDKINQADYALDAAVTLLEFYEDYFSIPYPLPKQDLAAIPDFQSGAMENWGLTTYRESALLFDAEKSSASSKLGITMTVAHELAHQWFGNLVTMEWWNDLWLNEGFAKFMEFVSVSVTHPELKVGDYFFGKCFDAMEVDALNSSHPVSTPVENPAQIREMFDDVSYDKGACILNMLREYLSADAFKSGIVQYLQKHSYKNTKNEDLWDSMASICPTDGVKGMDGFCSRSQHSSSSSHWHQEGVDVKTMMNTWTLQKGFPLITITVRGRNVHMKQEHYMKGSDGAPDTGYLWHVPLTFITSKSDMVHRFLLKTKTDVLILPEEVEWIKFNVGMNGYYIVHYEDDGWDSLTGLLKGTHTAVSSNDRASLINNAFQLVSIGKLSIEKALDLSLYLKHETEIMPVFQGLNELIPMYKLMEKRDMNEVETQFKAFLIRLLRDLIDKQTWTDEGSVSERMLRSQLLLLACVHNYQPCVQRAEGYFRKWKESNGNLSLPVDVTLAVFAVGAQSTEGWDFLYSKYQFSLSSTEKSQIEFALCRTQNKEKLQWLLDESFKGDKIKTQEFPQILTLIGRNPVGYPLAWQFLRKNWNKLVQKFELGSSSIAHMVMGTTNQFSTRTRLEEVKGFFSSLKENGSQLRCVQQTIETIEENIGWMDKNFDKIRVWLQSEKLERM
RAD52 anneal inh: RAD52 DNA annealing inhibitors, primary screen, biochemical, FRET, single point, set 2; recombinant RAD52 DNA annealing, FRET fluorescence; inhibition, % at 18.7 µM; AID 651710, 2012; DNA repair protein RAD52 homolog (Homo sapiens), P43351; 360,000 compounds, 0.46% hits;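 active = every replicate showing at least 50% inhibition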
Numbers without * were called inactive; ? = inconclusive; / = no result shown. Hits are enriched below; roughly 4% of the tested compounds scored in any of these assays.

SMILES	FGF22 binding	MLL AF4-AF9 inh	DENV2 CPE	ERAP1 inh	RAD52 anneal inh
Cc1ccc(S(=O)(=O)N(C)C[C@@H]2OCCCC[C@@H](C)Oc3ccc(N(C)C)cc3C(=O)N([C@H](C)CO)C[C@H]2C)cc1	-1	9	-16	-5	11
O=C(c1ccccc1F)N1CC[C@@H]2[C@H](CO)Nc3ccc(C#Cc4ccccc4F)cc3[C@@H]21	0	-5	62*	0	-8
C[C@@H]1CCCCO[C@@H](CN(C)Cc2ccc3c(c2)OCO3)[C@@H](C)CN([C@H](C)CO)C(=O)c2cc(NC(=O)CCCCCC(=O)Nc3ccccc3N)ccc2O1	0	1	-19	2	-2
CNC[C@@H]1OCCCC[C@@H](C)Oc2ccc(NC(=O)CCC(F)(F)F)cc2C(=O)N([C@@H](C)CO)C[C@H]1C	0	-4	?	-1	-143
C[C@H](CO)N1C[C@H](C)[C@@H](CN(C)C(=O)Nc2ccc3c(c2)OCO3)Oc2ccc(NC(=O)Nc3ccc(F)cc3)cc2CC1=O	0	2	23*	-1	23
CO[C@@H]1CN(C)C(=O)c2cc(NC(=O)c3ccc4c(c3)OCO4)ccc2OC[C@@H](C)N(CC2CC2)C[C@@H]1C	0	-3	77*	4	-6
Cn1cnc(S(=O)(=O)N[C@H]2CC[C@H](CC(=O)NCC3CCCCC3)O[C@@H]2CO)c1	0	-14	-1	-3	-9
Cc1noc(C)c1NC(=O)Nc1ccc2c(c1)C(=O)N([C@@H](C)CO)C[C@@H](C)[C@@H](CN(C)S(C)(=O)=O)OCCCC[C@@H](C)O2	0	0	102*	-2	5
C[C@@H]1CN([C@H](C)CO)C(=O)c2cc(-c3cccc(F)c3)cnc2O[C@@H]1CN(C)Cc1cccnc1	/	-1	-3	-1	-8
CCc1ccc(C(=O)COC(=O)C(CCSC)NC(=O)C23CC4CC(CC(C4)C2)C3)cc1 (centres undefined)	0	-1	2	13	-10
N#C[C@@H]1[C@@H](c2ccccc2C2=CCCC2)[C@H](CO)N1C(=O)Cc1ccncc1	0	-1	29*	0	5
COc1ccc(C(=O)N(Cc2ccccc2)c2cccc(C)c2)cc1	0	3	10	2	1
OC[C@@H]1[C@@H](c2ccccc2)C2(CN(Cc3cccnc3)C2)N1Cc1cccnc1	0	?	5	-4	-30
CCOc1cc(/C=N\n2nnnc2N)ccc1O	0	0	-5	-2	1
N#C[C@H]1[C@H](c2ccccc2C2=CCCC2)[C@@H](CO)N1C(=O)Cc1ccncc1	0	-3	-1	-1	-2
Cc1ccc(S(=O)(=O)N(C)C[C@@H]2OCCCC[C@@H](C)Oc3ccc(NS(=O)(=O)c4c(C)noc4C)cc3C(=O)N([C@H](C)CO)C[C@H]2C)cc1	-1	4	62*	-1	-35
Cc1noc(C)c1NC(=O)N(C)C[C@@H]1OCCCC[C@H](C)Oc2ccc(N(C)C)cc2C(=O)N([C@H](C)CO)C[C@H]1C	-1	1	5	1	-83
Cn1cnc(S(=O)(=O)N[C@@H]2CC[C@H](CC(=O)NCC3CCCCC3)O[C@@H]2CO)c1	0	-2	84*	0	0
CO[C@H]1CN(C)C(=O)c2cc(NC(C)=O)ccc2OC[C@@H](C)N(C(=O)c2ccccc2)C[C@@H]1C	1	-1	24*	-2	9
O=C(C1CCC1)N1C[C@@H]2[C@H](c3ccccc31)[C@H](CO)N2C(=O)Cc1ccccn1	0	/	/	/	-42
O=[N+]([O-])c1cc(C(F)(F)F)ccc1N1CCN(CCO)CC1	43*	0	-2	2	-9
N/C(=N\OC(=O)c1ccc2ccccc2c1)c1ccccn1	45*	-2	7	0	-3
O=[N+]([O-])c1cccnc1N1CCN(Cc2ccc3c(c2)OCO3)CC1	0	10	34*	0	-29
CO[C@H]1CN(C)C(=O)c2ccc(NC(C)=O)cc2OC[C@@H](C)N(S(=O)(=O)c2cn(C)cn2)C[C@@H]1C	0	1	26*	2	9
N#Cc1c(N)n(C2OC(CO)C(O)C2O)c2ncnc(N)c12 (centres undefined)	43*	3	6	1	-6
SMILES	FGF22 binding	MLL AF4-AF9 inh	DENV2 CPE	ERAP1 inh	RAD52 anneal inh
C[C@@H]1CCCCO[C@@H](CN(C)C(=O)Nc2ccccc2)[C@@H](C)CN([C@H](C)CO)C(=O)c2cc(NC(=O)c3ccccc3)ccc2O1	0	1	12	3	-15
Cc1noc(C)c1NC(=O)Nc1ccc2c(c1)C(=O)N([C@@H](C)CO)C[C@H](C)[C@H](CN(C)C(=O)NC1CCCCC1)OCCCC[C@@H](C)O2	0	0	29*	-1	2
CC(C)(C)C1CCc2c(sc3nc(SCC(=O)O)nc(N)c23)C1 (centres undefined)	0	-2	2	2	-6
C/C=C/C(=O)OCC(=O)Nc1ccc(OC)c(OC)c1	43*	0	15	2	-5
CNC[C@@H]1OCCCC[C@H](C)Oc2ccc(NC(=O)c3ccccc3)cc2C(=O)N([C@H](C)CO)C[C@H]1C	0	-13	?	-3	-95
COc1ccc(S(=O)(=O)N2CCC3(CC2)CN(C(=O)CN(C)C)[C@H](CO)c2c3c3ccc(OC)cc3n2C)cc1	-1	33*	14	-6	57*
O=C(C[C@H]1C=C[C@@H](NS(=O)(=O)c2ccccc2F)[C@H](CO)O1)NCCCN1CCOCC1	0	-1	5	1	2
CCCC(=O)Nc1ccc2c(c1)OC[C@H](C)N(C(=O)c1ccccn1)C[C@H](C)[C@@H](OC)CN(C)C2=O	0	-24	-10	-5	3
O=C(c1cc2cc(C(F)(F)F)ccc2s1)N1CCOCC1	1	-1	-1	-4	3
C[C@H]1CCCCO[C@@H](CN(C)Cc2ccc(C(=O)O)cc2)[C@@H](C)CN([C@@H](C)CO)C(=O)c2cc(NC(=O)c3ccccc3)ccc2O1	0	-1	-7	3	-2
O=C(N[C@H]1CC[C@H](CCNS(=O)(=O)c2ccccc2)O[C@@H]1CO)c1cccnc1	0	-2	-5	-2	-8
COc1ccc(NC(=O)C(CC(=O)O)Cc2ccc(C)cc2)cc1 (centres undefined)	43*	-4	-1	4	-14
COc1ccc(NC(=O)Nc2ccc3c(c2)C(=O)N([C@@H](C)CO)C[C@@H](C)[C@H](CN(C)S(=O)(=O)c2ccc(OC)cc2)O3)cc1	0	4	28*	3	-10
O=C(NC1CCC1)[C@@H]1[C@@H](CO)[C@@H]2Cn3c(ccc(-c4ccccc4)c3=O)[C@@H]2N1Cc1ccccn1	0	-3	-5	-5	-14
